Values joined by “and” are separate entries in the source; they are usually repeats but may differ in a detail not shown here. Equal entries are not always repeated. This is part of a sample that, as a whole, favours compounds with a hit. Of some 79,000 tested, about 15% had one in any assay. Some structures have more than one record in an assay (separate samples or runs), and their calls can disagree. Active and inactive are the calls of the source. Cut-off read from the data, not from the text of the source: active = growth inhibition above about 70%; inactive = the rest.
Columns and labels:
[1] = NCI Yeast Anticancer Drug Screen. Data for the rad50 strain (AID 155);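 note: 0% = growth of vehicle-only cultures of the same strain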; conditions: S. cerevisiae rad50 strain growth inhibition, stronger effect = higher value
How it was run: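 Growth of the mutant yeast was measured after compound exposure and referenced to vehicle-treated cultures.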

[2] = NCI Yeast Anticancer Drug Screen. Data for the mec2-1 strain (AID 157); conditions: S. cerevisiae mec2-1 strain, stronger effect = higher value
How it was run: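 Cells of the genetically defined mec2-1 yeast strain are incubated with test compound. Inhibition of growth is calculated against vehicle-treated controls.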

[3] = NCI Yeast Anticancer Drug Screen. Data for the sgs1 mgt1 strain (AID 161);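 note: 0% = growth of cultures given vehicle only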; conditions: S. cerevisiae sgs1 mgt1 strain, stronger effect = higher value
How it was run: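 Genetically altered yeast, compound exposure, growth inhibition relative to vehicle.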

[4] = NCI Yeast Anticancer Drug Screen. Data for the cln2 rad14 strain (AID 165);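 note: 0% = growth equal to vehicle treated cultures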; conditions: S. cerevisiae cln2 rad14 strain, stronger effect = higher value
How it was run: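 The screen exposed genetically defined yeast (cln2 rad14) to test compounds and scored growth inhibition relative to vehicle-treated controls.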

[5] = NCI Yeast Anticancer Drug Screen. Data for the bub3 strain (AID 167); conditions: S. cerevisiae bub3 mutant strain, stronger effect = higher value
How it was run: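 Whole-cell yeast assay. The mutant strain was incubated with compounds, and growth inhibition was determined by comparison with vehicle-treated cells.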

[6] = NCI Yeast Anticancer Drug Screen. Data for the mlh1 rad18 strain (AID 175); conditions: S. cerevisiae mlh1 rad18 strain growth inhibition, stronger effect = higher value
How it was run: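 Compound-treated yeast growth, normalised to vehicle controls. Strain bears defined DNA repair mutations.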

[7] = at 5.0 µM (retest, dose inferred, filed as 0.5)
[8] = at 50.0 µM (retest, dose inferred, filed as 5.0)

| Structure (SMILES) | growth inhibition [1, 7] | growth inhibition [1, 8] | growth inhibition ([1]; at 50.0 µM) | growth inhibition [2, 7] | growth inhibition [2, 8] | growth inhibition ([2]; at 50.0 µM) | growth inhibition [3, 7] | growth inhibition [3, 8] | growth inhibition ([3]; at 50.0 µM) | growth inhibition [4, 7] | growth inhibition [4, 8] | growth inhibition ([4]; at 50.0 µM) | growth inhibition [5, 7] | growth inhibition [5, 8] | growth inhibition ([5]; at 50.0 µM) | growth inhibition [6, 7] | growth inhibition [6, 8] | growth inhibition ([6]; at 50.0 µM) |
| --- | --- | --- | --- | --- | --- | --- | --- | --- | --- | --- | --- | --- | --- | --- | --- | --- | --- | --- |
| ClCCCCCl | 13% (inactive) | -2% (inactive) | 32.2% (inactive) | -4% (inactive) | -2% (inactive) | 16.8% (inactive) | 5% (inactive) | -5% (inactive) | -18.9% (inactive) | 5% (inactive) | -6% (inactive) | 41% (inactive) | 4% (inactive) | 0% (inactive) | -17.6% (inactive) | 4% (inactive) | -1% (inactive) | 26.6% (inactive) |
| FC1(F)C(Cl)=[C]([Hg][C]2=C(Cl)C(F)(F)C(F)(F)C(F)(F)C2(F)F)C(F)(F)C(F)(F)C1(F)F | 45% (inactive) | 98% (active) | 98.6% (active) | 66% (inactive) | 99% (active) | 51.1% (inactive) | 58% (inactive) | 99% (active) | 99.7% (active) | 57% (inactive) | 99% (active) | 19.9% (inactive) | 69% (inactive) | 99% (active) | 75% (active) | 57% (inactive) | 99% (active) | 50.6% (inactive) |
| CC1=[N+](Cc2cc(C)cc(C)c2O)CCCC1 | -5% (inactive) | 4% (inactive) | -5.5% (inactive) | -8% (inactive) | -9% (inactive) | -7.45% (inactive) | -5% (inactive) | -57% (inactive) | 41.2% (inactive) | -2% (inactive) | -4% (inactive) | -3% (inactive) | -8% (inactive) | -1% (inactive) | 1.2% (inactive) | -13% (inactive) | -8% (inactive) | -24.7% (inactive) |
| Oc1ccc(Cl)cc1Sc1cc(Cl)ccc1O | 99% (active) and 98% (active) and 90% (active) | 100% (active) and 99% (active) | 99.3% (active) and 41% (inactive) and 99.6% (active) | 98% (active) and 94% (active) and 68% (inactive) | 100% (active) and 99% (active) | 99.5% (active) and 99.7% (active) | 96% (active) and 98% (active) and 88% (active) | 99% (active) and -8% (inactive) | 99.5% (active) and 99.6% (active) and 99.7% (active) | 98% (active) and 94% (active) | 100% (active) and 99% (active) | 99% (active) and 99.3% (active) and 99.2% (active) | 99% (active) and 88% (active) and 68% (inactive) | 100% (active) and 99% (active) | 99.3% (active) and 99.5% (active) and 99.6% (active) | 99% (active) and 89% (active) | 100% (active) and 99% (active) | 99.3% (active) and 99.5% (active) and 99.4% (active) |
| ClCCN(CCCl)c1ccc(CNCCCNCc2ccc(N(CCCl)CCCl)cc2)cc1 | -1% (inactive) | 57% (inactive) | 94.7% (active) | -13% (inactive) | 7% (inactive) | 49% (inactive) | -12% (inactive) | 41% (inactive) | 99.1% (active) | -2% (inactive) | 37% (inactive) | 14.8% (inactive) | -3% (inactive) | 38% (inactive) | 43% (inactive) | 4% (inactive) | 98% (active) | 99.2% (active) |
| CC[C@@]1(O)C(=O)OCc2c1cc1n(c2=O)Cc2cc3cc4c(cc3nc2-1)OCO4 | 95% (active) | 92% (active) | 72.4% (active) | 97% (active) | 94% (active) | 81.3% (active) | 91% (active) | 85% (active) | 80.9% (active) | 48% (inactive) | 47% (inactive) | 71.7% (active) | 85% (active) | 83% (active) | 74.3% (active) | 91% (active) | 89% (active) | 34.4% (inactive) |

From PubChem BioAssay (NCI)
